Reference: the supplement of paper PMC3545927
The list shows a part of the results. How many sequences the whole screen found active is unknown.

B1: HC1908 (peptide)
chain: CATTPCSGWWAGNASASA
B2: HC1776 (peptide)
chain: CAMEECSQHGAGNASASA
B3: HC2377 (peptide)
chain: CAEVPCHSPSAGNASASA
B4: HC2347 (peptide)
chain: CAEVFCHRPSAGNASASA
B5: FS-440 (peptide)
chain: CAHLQRQKRDAGNASASA
B6: FS-1048 (peptide)
chain: CAPKRRQKRDAGNASASA
B7: HC1111 (peptide)
chain: CAILRRHVGPAGNASASA
B8: FS-1214 (peptide)
chain: CAILRRHKRDAGNASASA
B9: FS-336 (peptide)
chain: CAHWSVTKRDAGNASASA
B10: FS-1150 (peptide)
chain: CAQHSVRKRDAGNASASA
B11: HC2061 (peptide)
chain: CAVVCCSNSYAGNASASA
B12: HC2305 (peptide)
chain: CALVPCHRPSAGNASASA
B13: HC2124 (peptide)
chain: CAEIVVCCSMAGNASASA
B14: HC1491 (peptide)
chain: CAQCCDLDPQAGNASASA
B15: HC1760 (peptide)
chain: CAMEECSQCLAGNASASA
B16: HC126 (peptide)
chain: CAEVVFSTWVAGNASASA
B17: FS-930 (peptide)
chain: CAGLRRRKRDAGNASASA
B18: HC1344 (peptide)
chain: CATSSEPAPSAGNASASA
B19: FS-1422 (peptide)
chain: CATDSRTNRDAGNASASA
B20: FS-1092 (peptide)
chain: CATHRRQKRDAGNASASA
B21: FS-571 (peptide)
chain: CATSSRNARNAGNASASA
B22: FS-542 (peptide)
chain: CAISPRQKRDAGNASASA
B23: HC1911 (peptide)
chain: CATTPCSGDWAGNASASA
B24: HC2196 (peptide)
chain: CAEVGTSTWVAGNASASA
B25: HC2257 (peptide)
chain: CAEVVTSTWSAGNASASA
B26: HC2532 (peptide)
chain: CASTPCSEHLAGNASASA
B27: HC1471 (peptide)
chain: CAVEFLVQAWAGNASASA
B28: HC1434 (peptide)
chain: CALEDNVTPIAGNASASA
B29: HC986 (peptide)
chain: CAADLEVVTSAGNASASA
B30: FS-1565 (peptide)
chain: CARPSRVARDAGNASASA
B31: FS-885 (peptide)
chain: CATSNSLKRDAGNASASA
B32: FS-630 (peptide)
chain: CATSSRRKRDAGNASASA
B33: FS-1479 (peptide)
chain: CARPSRPWRDAGNASASA
B34: FS-1617 (peptide)
chain: CATSSRSARKAGNASASA
B35: FS-1013 (peptide)
chain: CAIITRWKRDAGNASASA
B36: FS-389 (peptide)
chain: CAYDSMKKRDAGNASASA
B37: FS-2286 (peptide)
chain: CARPSRQIHKAGNASASA
B38: HC1047 (peptide)
chain: CAQYLAGLSTAGNASASA
B39: FS-2559 (peptide)
chain: CARKKKAWIYAGNASASA
B40: HC2016 (peptide)
chain: CAVGCCSMSYAGNASASA
B41: TR4 (peptide)
chain: CAQSPRSFQKAGNASASA
B42: HC227 (peptide)
chain: CALMGYIPLVAGNASASA
B43: HC1704 (peptide)
chain: CAMEICSQHLAGNASASA

Biological target: furin, P09958
Sequence (P09958 whole entry): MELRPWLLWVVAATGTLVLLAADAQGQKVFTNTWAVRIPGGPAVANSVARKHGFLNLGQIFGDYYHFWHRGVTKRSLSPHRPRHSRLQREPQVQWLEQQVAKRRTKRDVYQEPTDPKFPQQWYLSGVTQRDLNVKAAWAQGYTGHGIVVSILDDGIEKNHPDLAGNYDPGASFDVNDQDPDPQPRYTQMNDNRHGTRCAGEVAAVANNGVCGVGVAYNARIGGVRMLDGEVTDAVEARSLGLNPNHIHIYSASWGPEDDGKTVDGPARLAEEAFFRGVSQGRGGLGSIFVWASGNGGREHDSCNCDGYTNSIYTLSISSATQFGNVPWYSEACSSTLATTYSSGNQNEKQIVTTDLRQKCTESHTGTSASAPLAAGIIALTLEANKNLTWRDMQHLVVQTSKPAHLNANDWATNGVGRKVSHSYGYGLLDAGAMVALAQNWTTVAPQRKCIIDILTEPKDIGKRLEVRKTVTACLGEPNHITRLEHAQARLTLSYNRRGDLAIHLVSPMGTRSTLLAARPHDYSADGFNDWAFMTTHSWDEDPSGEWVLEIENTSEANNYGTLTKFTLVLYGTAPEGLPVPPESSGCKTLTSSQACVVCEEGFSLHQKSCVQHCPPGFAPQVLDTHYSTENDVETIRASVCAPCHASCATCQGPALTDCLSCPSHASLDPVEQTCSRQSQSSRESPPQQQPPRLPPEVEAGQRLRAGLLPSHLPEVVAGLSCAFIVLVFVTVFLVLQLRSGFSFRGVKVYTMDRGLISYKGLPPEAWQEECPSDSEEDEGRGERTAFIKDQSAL
Assay: furin cleavage Z-score vs untreated control; higher = more cleavage, active = 3.5 or more, inactive = 1 or less, 8 variable residues between constant flanks
In short: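 Read counts from sequencing released DNA gave abundance for each bead-bound 8-mer peptide–cDNA fusion cut by purified furin over 7.5, 15 or 30 min. The cleavage Z-score compares log counts with furin-free reactions after lowess adjustment and median absolute deviation scaling.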
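Note: purified furin at 1:10 enzyme:substrate in 50 mM HEPES pH 7.5.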

Sequence | furin cleavage Z-score (7.5 min) | furin cleavage Z-score (15 min) | furin cleavage Z-score (30 min)
B1 | -0.371 (inactive) | -1.44 (inactive) | 0.0983 (inactive)
B2 | -0.484 (inactive) | 0.542 (inactive) | -0.44 (inactive)
B3 | -0.25 (inactive) | -0.38 (inactive) | 1.09
B4 | -0.391 (inactive) | -1 (inactive) | 0.51 (inactive)
B5 | 6.68 (active) | 7.1 (active) | 5.53 (active)
B6 | 13.5 (active) | 14.7 (active) | 10 (active)
B7 | 0.0974 (inactive) | -0.838 (inactive) | 0.671 (inactive)
B8 | 10.7 (active) | 10.2 (active) | 7.94 (active)
B9 | 0.168 (inactive) | 0.304 (inactive) | 0.862 (inactive)
B10 | 11.7 (active) | 12.2 (active) | 10.4 (active)
B11 | 0.77 (inactive) | -0.0199 (inactive) | 0.92 (inactive)
B12 | 0.746 (inactive) | 0.178 (inactive) | 0.32 (inactive)
B13 | 0.157 (inactive) | -0.897 (inactive) | 0.583 (inactive)
B14 | 0.144 (inactive) | 0.912 (inactive) | -0.252 (inactive)
B15 | -0.273 (inactive) | -0.494 (inactive) | 0.638 (inactive)
B16 | 1.73 | -1.1 (inactive) | -0.791 (inactive)
B17 | 12.2 (active) | 10.2 (active) | 8.8 (active)
B18 | -0.191 (inactive) | -1.38 (inactive) | -0.0397 (inactive)
B19 | -1.07 (inactive) | -0.239 (inactive) | 1.78
B20 | 3.98 (active) | 2.56 | 2.3
B21 | 3.05 | 4.2 (active) | 5.2 (active)
B22 | 12.4 (active) | 12.3 (active) | 9.21 (active)

Sequence | furin cleavage Z-score (7.5 min) | furin cleavage Z-score (15 min) | furin cleavage Z-score (30 min)
B23 | 1.59 | -1.02 (inactive) | 0.621 (inactive)
B24 | 0.089 (inactive) | 1.37 | 0.992 (inactive)
B25 | 0.148 (inactive) | -0.0297 (inactive) | 0.967 (inactive)
B26 | 1.63 | 0.136 (inactive) | -0.509 (inactive)
B27 | -1.03 (inactive) | -0.538 (inactive) | 0.302 (inactive)
B28 | -0.871 (inactive) | -0.336 (inactive) | -2.15 (inactive)
B29 | 0.0893 (inactive) | -0.606 (inactive) | -0.099 (inactive)
B30 | 13.5 (active) | 13.3 (active) | 9.92 (active)
B31 | -0.606 (inactive) | 0.0826 (inactive) | -0.0438 (inactive)
B32 | 11 (active) | 10.2 (active) | 7.47 (active)
B33 | -0.109 (inactive) | 1.22 | 0.811 (inactive)
B34 | -0.831 (inactive) | 2.68 | 0.36 (inactive)
B35 | 11.5 (active) | 11.3 (active) | 8.16 (active)
B36 | 0.389 (inactive) | 0.234 (inactive) | 0.576 (inactive)
B37 | 1.18 | -0.223 (inactive) | 1.59
B38 | -0.145 (inactive) | 1 | 1.23
B39 | 0.615 (inactive) | -1.67 (inactive) | -1.6 (inactive)
B40 | -0.196 (inactive) | -0.437 (inactive) | 1.21
B41 | -0.296 (inactive) | -2.07 (inactive) | -0.29 (inactive)
B42 | 0.341 (inactive) | 2.34 | -0.327 (inactive)
B43 | 0.947 (inactive) | 2.02 | 0.46 (inactive)
